Assay [1] has as its target Cellular tumor antigen p53 (Homo sapiens) (UniProt P04637). Nature of the assay: TOX21_p53_BLA_p2_ratio: Tox21 HCT-116 p53 Agonism Beta-lactamase Assay, Ratio, Phase 2 (AID 2283592). The gist of the method: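 Cleaved-to-uncleaved substrate ratio (460 vs 530 nm) measured in HCT116 cells with an inducible beta-lactamase reporter linked to p53 activity. Compounds incubated 16 h at 37C before 2 h room-temperature CCF4-AM loading.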

A short description of assay [2]: TOX21_p53_BLA_p3_viability: Viability Assessment in the Tox21 HCT-116 p53 Agonism Beta-lactamase Assay, Phase 3 (AID 2283593).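 Further: cells exposed to compound for 16 h before reading.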 The gist of the method:
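HCT-116 cells (4000/well) rested 5 h at 37C, then got DMSO compounds by pin tool (217-fold dilution) for 16 h at 37C, 5% CO2. After the bla read, CellTiter-Glo was added and luminescence read at 30 min, room temperature.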

The target in assay [3] is Cellular tumor antigen p53 (Homo sapiens) (UniProt P04637). Kind of assay: TOX21_p53_BLA_p3_ratio: Tox21 HCT-116 p53 Agonism Beta-lactamase Assay, Ratio, Phase 3 (AID 2283596). The gist of the method:
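Cells were seeded at 4000/well, rested 5 h at 37C, then dosed with DMSO compound solutions (217-fold dilution) for 16 h. CCF4-AM substrate was loaded for 2 h at room temperature, and the 460/530 nm emission ratio was fitted for gain of signal versus DMSO.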

Assay [4] is described as follows: TOX21_p53_BLA_p4_viability: Viability Assessment in the Tox21 HCT-116 p53 Agonism Beta-lactamase Assay, Phase 4 (AID 2283597).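 Further: hits lower the luminescence signal meaning cytotoxicity.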 The gist of the method:
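Viability is taken as cellular ATP: after 16 h compound exposure of HCT116 cells and a 2 h room-temperature CCF4-AM substrate step, CellTiter-Glo reagent is added and luminescence is measured 30 min later.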

Assay [5] concerns the target Cellular tumor antigen p53 (Homo sapiens) (UniProt P04637). Kind of assay: TOX21_p53_BLA_p5_ratio: Tox21 HCT-116 p53 Agonism Beta-lactamase Assay, Ratio, Phase 5 (AID 2283599). The gist of the method: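 HCT-116 cells carrying a p53-inducible beta-lactamase reporter were seeded at 4000 cells/well and dosed after 5 h with compound in DMSO (217-fold dilution). After 16 h at 37C, CCF4-AM substrate was added for 2 h, and the 460/530 nm emission ratio was scored as gain-of-signal versus DMSO.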

A short description of assay [6]: TOX21_p53_BLA_p5_viability: Viability Assessment in the Tox21 HCT-116 p53 Agonism Beta-lactamase Assay, Phase 5 (AID 2283600). The gist of the method:
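Viability is taken from cellular ATP content, measured by luciferase luminescence in the same wells after the beta-lactamase ratio read. Cells are seeded at 4000 per well and exposed to DMSO-dissolved compounds, diluted 217-fold, for 16 h.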

For assay [7], the target named is Cellular tumor antigen p53 (Homo sapiens) (UniProt P04637). Kind of assay: TOX21_p53_BLA_p4_ratio: Tox21 HCT-116 p53 Agonism Beta-lactamase Assay, Ratio, Phase 4 (AID 2283601). The gist of the method: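 HCT116 cells carrying an inducible beta-lactamase reporter were plated at 4000 cells/well, rested 5 h, then exposed to compounds in DMSO (217-fold dilution) for 16 h at 37C. CCF4-AM substrate was loaded 2 h at room temperature; 460/530 nm emission ratio scored gain-of-signal versus DMSO.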

Assay [8] can be described thus: TOX21_TRB_BLA_Antagonist_Followup_viability: Viability Assessment in the Tox21 Thyroid Hormone Receptor beta Antagonism Beta-lactamase (BLA) Follow-Up Assay (AID 2283961). The gist of the method: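 Cytotoxicity is measured in parallel with the antagonist-mode TRβ beta-lactamase screen, using ATP-coupled luciferase luminescence. Engineered HEK293T cells are treated for 18 h with 11-point compound series in triplicate.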

Assay [9] can be described thus: TOX21_TR_RXR_BLA_Antagonist_Followup_viability: Viability Assessment in the Tox21 Thyroid Hormone Receptor beta Retinoid X Receptor alpha (RXRa) Antagonism Beta-lactamase (BLA) Follow-Up Assay (AID 2283979). The gist of the method: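 RXRa-UAS-bla HEK293T cells seeded 2,500/well in phenol red-free DMEM with 2% charcoal-stripped FBS, attached 5 h, then exposed to compounds at 11 concentrations in triplicate for 16 h at 37C/5% CO2. Viability read by CellTiter-Glo ATP luminescence; bidirectional fit versus DMSO.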

In assay [10] the target is Thyroid hormone receptor alpha (Rattus norvegicus) + Thyroid hormone receptor beta (Rattus norvegicus) (UniProt P18113+P63059). Kind of assay: TOX21_TR_LUC_GH3_Antagonist_Followup: Tox21 GH3 Thyroid Hormone Receptor Antagonism Luciferase Follow-Up Assay (AID 2283942). A digest of the protocol: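 In a GH3 luciferase reporter line, test chemicals spanning 92 uM to 5nM final are co-incubated 24 h with 1.0 nM T3. Activity is expressed as relative luminescence units and analysed relative to DMSO.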

Assay [11] concerns the target THRA (gene 7067) (UniProt P10827). Nature of the assay: TOX21_TRA_COA_Antagonist_Followup_ratio: Tox21 Thyroid Hormone Receptor alpha Antagonism through Coactivator Recruitment Follow-Up Assay, Ratio (AID 2283953). The gist of the method: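 We measured antagonism of T3-type coactivator recruitment using a TR-FRET ratio (emission 520 and 495 nm) between a Tb-labelled anti-GST antibody on TRα LBD (2.5 nM) and SRC-2 peptide (200 nM). Activity was scaled between DMSO and T3 wells.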

A short description of assay [12]: CCTE_Harrill_HTTr_Viability_MCF7: CCTE's 6-hour Cell Viability Assessment for the High-Throughput Transcriptomics (HTTr) Platform, in MCF-7 cells cultured in DMEM + 10% fetal bovine serum, Harrill Lab (AID 2284010; active means hit-call score of the fitted dose curve at least 0.9, where 1 is the maximum; inactive means score below 0.9). The gist of the method:
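PI exclusion, high-content imaging; 8-pt dilution series, 6 h exposure; bidirectional fit vs DMSO (neg. ctrl/baseline); gain of signal = loss of membrane integrity.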

Assay [13] can be described thus: CCTE_Harrill_HTTr_Apoptosis_MCF7: CCTE's 6-hour Apoptosis Assessment for the High-Throughput Transcriptomics (HTTr) Platform, in MCF-7 cells cultured in DMEM + 10% fetal bovine serum, Harrill Lab (AID 2284011; active means hit-call score of the fitted dose curve at least 0.9, where 1 is the maximum; inactive means score below 0.9). A digest of the protocol: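 Cells are dosed with test chemicals at eight concentrations and imaged 6 hours later for caspase-3/7 activity using a green fluorogenic detection reagent. Activity is fitted in both directions against DMSO controls.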

Assay [14] in a line: CCTE_Harrill_HTTr_CellCount_MCF7: CCTE's Cell Proliferation Assessment for the High-Throughput Transcriptomics (HTTr) Platform, Harrill Lab (AID 2284012).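 Further: count of Hoechst-stained nuclei per well by high-content imaging in MCF-7 cells; cells exposed to compound for six hours; intended direction is loss of nuclei count meaning fewer cells.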 The gist of the method: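 Readout: Hoechst nuclear count by high-content imaging. MCF-7, 8-point dilution series, 6 h exposure. Bidirectional fit vs DMSO baseline.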

What is called AC50 is the midpoint of the concentration-response curve, whichever way the signal moves.

The structures appear in SMILES notation. Values joined by “and” are separate entries in the source; they are usually repeats but may differ in a detail not shown here. Equal entries are not always repeated. Results filed as inconclusive are left out. Some structures have more than one record in an assay (separate samples or runs), and their calls can disagree. Active and inactive are the calls of the source. How the source made its calls, unless noted: active means hit-call score of the fitted dose curve at least 0.9, where 1 is the maximum; inconclusive means response in the unintended direction; inactive means score below 0.9.

Cellular tumor antigen p53 (Homo sapiens), sequence (P04637 whole entry, looked up): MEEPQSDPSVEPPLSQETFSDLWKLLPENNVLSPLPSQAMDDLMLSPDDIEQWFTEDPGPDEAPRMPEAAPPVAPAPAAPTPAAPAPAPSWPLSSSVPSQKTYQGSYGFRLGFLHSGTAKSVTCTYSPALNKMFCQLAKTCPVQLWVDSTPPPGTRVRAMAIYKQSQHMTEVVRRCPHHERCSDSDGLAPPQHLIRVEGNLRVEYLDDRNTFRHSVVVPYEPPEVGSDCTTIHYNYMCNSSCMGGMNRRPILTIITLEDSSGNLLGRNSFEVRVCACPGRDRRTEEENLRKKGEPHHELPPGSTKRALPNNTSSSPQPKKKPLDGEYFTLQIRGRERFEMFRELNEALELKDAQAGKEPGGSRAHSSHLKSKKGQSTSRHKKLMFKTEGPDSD
THRA (gene 7067), sequence (P10827 whole entry, looked up, the tested form may be a part): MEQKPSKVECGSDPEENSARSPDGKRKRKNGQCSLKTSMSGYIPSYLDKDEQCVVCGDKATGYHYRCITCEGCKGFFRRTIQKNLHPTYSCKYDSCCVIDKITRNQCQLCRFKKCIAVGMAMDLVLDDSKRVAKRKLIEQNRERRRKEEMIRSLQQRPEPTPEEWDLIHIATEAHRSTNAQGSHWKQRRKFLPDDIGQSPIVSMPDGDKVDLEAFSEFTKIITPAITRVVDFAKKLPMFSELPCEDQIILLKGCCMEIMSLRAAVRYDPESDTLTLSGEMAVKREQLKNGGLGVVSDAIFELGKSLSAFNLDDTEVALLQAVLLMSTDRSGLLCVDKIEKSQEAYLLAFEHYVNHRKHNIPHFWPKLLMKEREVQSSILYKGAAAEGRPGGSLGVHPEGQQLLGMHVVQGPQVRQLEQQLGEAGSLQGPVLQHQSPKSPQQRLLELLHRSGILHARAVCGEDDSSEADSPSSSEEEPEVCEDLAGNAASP

As to `Oc1ccc(OCc2ccccc2)cc1`, the concentration at half-maximal activity (AC50) was 25.1 µM (active) and 9.17 µM (active) in [1]; 25.7 µM (active) and 10.9 µM (active) in assay [3]; 9.05 µM (active) in assay [7]. For the same compound, the call in assay [2], in assay [4], in [5], in [6], in assay [7] and in assay [8] was inactive. In [9], the outcome was inactive.
`C=CCN1C(=O)C(CC(C)C)NC1=S` (centres undefined): the result in assay [1], in assay [2], in assay [3], in assay [4], in [5] and in assay [6] was inactive. The result in assay [7] was inactive.
Consider `NC(Cc1ccc(F)cc1)C(=O)O` (centres undefined), for which the result in assay [1], in [2], in [3], in assay [4], in assay [5] and in [7] was inactive.
Turning to `CO[C@@H]1[C@@H](O[C@@H]2O[C@H](C)[C@@H](O[C@H]3C[C@@](C)(O)[C@@H](OC(=O)CC(C)C)[C@H](C)O3)[C@H](N(C)C)[C@H]2O)[C@@H](CC=O)C[C@@H](C)C(=O)/C=C/C2OC2C[C@@H](C)OC(=O)C[C@H]1OC(C)=O` (some centres undefined), the result in [1], in [2], in assay [3], in assay [4], in assay [5] and in assay [6] was inactive. In addition, in assay [7], the outcome was inactive.
In the case of `C=C(C)C(=O)OCC(C)(C)COC(=O)C(=C)C`, the result in assay [1], in assay [2], in [3], in assay [4], in [5] and in [6] was inactive. Further, the outcome in [7] was inactive.
As for `CCN(CC)CCNc1ccc(CO)c2sc3ccccc3c(=O)c12`, the AC50 in assay [1] was 16.2 µM (active); in assay [3], 23.2 µM (active); in [4] it was 33.2 µM (active); in assay [5] it was 20.5 µM (active); in assay [7], 14.3 µM (active). For the same compound, the result in assay [2] was inactive.
As for `CO[C@H](C(=O)[C@@H](O)[C@@H](C)O)C1Cc2cc3cc(O[C@H]4C[C@@H](O[C@H]5C[C@@H](O)[C@H](O)[C@@H](C)O5)[C@@H](O)[C@@H](C)O4)c(C)c(O)c3c(O)c2C(=O)[C@H]1O[C@H]1C[C@@H](O[C@H]2C[C@@H](O[C@H]3C[C@](C)(O)[C@H](O)[C@@H](C)O3)[C@H](O)[C@@H](C)O2)[C@H](O)[C@@H](C)O1` (some centres undefined), the AC50 in assay [1] is 23.8 nM (active) and 43.4 nM (active); in [3] it was 24.2 nM (active) and 37.6 nM (active); in [5], 36 nM (active) and 39.5 nM (active); in assay [7], 45.6 nM (active) and 49.7 nM (active); in assay [10], 0.745 µM (active); in assay [9] it was 1.35 µM (active). In addition, the compound was classed as inactive in assay [2], in assay [4], in assay [6], in assay [11] and in [8].
Take `Nc1c2c(nc3ccccc13)CCCC2`: the outcome in [1], in assay [2], in assay [3], in [4], in assay [5] and in assay [6] was inactive. Also, the outcome in [7], in assay [12], in assay [13] and in assay [14] was inactive.

Source of the values: PubChem BioAssay (EPA / NIEHS).
